We go through 68 compounds from ChEMBL document CHEMBL4513216, “Probing the Open Global Health Chemical Diversity Library for Multistage-Active Starting Points for Next-Generation Antimalarials” (ACS Infect Dis, 2020).

About 8,600 (12%) of roughly 69,000 compounds showed an effect of 50% or more. This is one part of a sample in which strong results are shown more often than they occur.

The subject of the assay is Plasmodium berghei. In words: Screen against P. berghei liver stage (PbLuc), transformed with Luciferase, at 10uM. The conditions noted are these: tested at 10 uM. In kind it is functional, HepG2.
With `Cc1cccc(N(CCC(N)=O)C(=O)c2cnccn2)c1`, the INHIBITION stood at 12.9%.
The same measure for `CC(C)N1CCc2c(C(=O)N3CCOCC3)nn(C)c2C1`: 42.1%; for `CCn1nc(C)c(NC(=O)c2cc(NC(=O)C3CC3)n(C)n2)c1C`: 29.7%; for `CC(=O)Nc1ccc(CC(=O)N2CC(S(=O)(=O)C3CCCCC3)C2)cc1`: 13.1%.
In the case of `CC(NC(=O)NCCCN1CCCC1)c1nncn1C` (stereo not drawn), the INHIBITION is 0.914%.
In the case of `OCCN(Cc1nc(-c2ccc3c(c2)OCO3)no1)Cc1cccs1`, the INHIBITION amounted to 17.6%.
The same measure for `CCN1C[C@@H]2[C@@H](OC)CCN(S(=O)(=O)c3ccccc3)[C@@H]2C1`: 17.6%; for `CCCc1nc(CN(CC)Cc2ccc(S(C)(=O)=O)cc2)no1`: -21.9%.
The same measure for `Cc1ccc(N2CCCC(NCCCS(C)(=O)=O)C2)nn1` (stereo not drawn): 14.9%.
On to `CNc1cc(C(=O)N2CCCCC2CCn2ccnc2C)ccn1` (stereo not drawn), for which the INHIBITION was determined as 64.5%.
Then `Cc1cc(SCC(N)=O)nc(-c2cccc(F)c2)n1`, with 3.58%.
The same measure for `COCCNC(=O)c1cc(C2CC2)nc2onc(C3CCNC3)c12` (stereo not drawn): 25.1%; for `O=C(C1CCC1)N1CCc2onc(Cn3cccn3)c2C1`: 24.5%.
The same measure for `Cc1ccoc1CNCc1nnc2n1CCCC2C(F)(F)F` (stereo not drawn): 47.4%.
On to `Cc1ccn(CC(=O)NCCCOc2ccccc2F)c(=O)c1`, for which the INHIBITION is on record as 10.9%.
Then `CCc1ccccc1OCCCN(C)C(=O)C1CCCN1C(N)=O` (stereo not drawn), with -40.4%; and `Cc1cc(C)n(CC(=O)NCc2ccccn2)n1`, with 3.58%; and `Cc1cccc(C(=O)N2CCN(CCC(C)C)CC2)n1`, with 50.3%.
As for `Cc1ccc(-c2nn(-c3cccc(F)c3)cc2CN(C)CCO)o1`, the INHIBITION is reported as 65.7%.
Then `O=C(Nc1cccc(C(=O)OCC2CCCN2)c1)c1ccoc1` (stereo not drawn), with -97.2%.
`COc1ccc(Cc2ncc3c(n2)CN(C(=O)C(C)(C)OC)C3)cc1`: the INHIBITION was determined as 11.2%.
The same measure for `O=C(c1cc(F)cc(F)c1)N1CCC2(CC1)CC2`: 73.2%; for `CNc1cccc(C2CCCN(Cc3ncc[nH]3)C2)n1` (stereo not drawn): 15.9%; for `CCC1=NN2C(=N)/C(=C/c3cccc(Cl)c3)C(=O)N=C2S1`: 37.7%.
Then `COc1ccc(C)cc1NS(=O)(=O)c1ccc(CCNC(C)=O)s1`, with -1.04%; and `O=S(=O)(c1cc(F)cc(F)c1)N1CCC(Oc2ccc(Cl)cn2)CC1`, with 35.8%; and `c1cnc(N2CCOC3(CCN(CC4CCCCC4)CC3)C2)nc1`, with 34.7%.
`Nc1nc2c(c(NCc3ccc(C(=O)N4CCCC4)cc3)n1)CCCC2`: the INHIBITION was determined as 63.8%.
Then `Cn1nccc1-c1nnn2c1COCC(CNC1CCOCC1)C2` (stereo not drawn), with 45.7%; and `CCn1cc(CN2C[C@@H]3CCCN3C[C@H]2CCSC)cn1`, with 35.2%; and `CCCC(=O)N1CCC(c2nc(O)c3c(n2)CCN(C2CCCC2)C3)C1` (stereo not drawn), with 17.1%.
The same measure for `CN1CCN(C(=O)c2cccc(CN3CCOCC3)c2)CC1`: 22.3%; for `CCc1nnc2ccc(N3CCN(S(=O)(=O)c4ccc(Cl)s4)CC3)nn12`: 32.3%.
The same measure for `Cc1nc(CN2CCCC(CCNS(C)(=O)=O)C2)c[nH]1` (stereo not drawn): -1.53%; for `CC(NCCCN1CCCN(C)CC1)C(C)(C)C` (stereo not drawn): 26%.
For `Cc1nc(C2CCCN(C(=O)c3cccc4c3OCO4)C2)sc1C` (stereo not drawn), the INHIBITION came to 40%.
The same measure for `O=C(Cc1cn2ccccc2n1)N1CCCC(n2ccnc2)C1` (stereo not drawn): -43.6%; for `CC1CN(C(=O)Nc2cccc(CN3CCOC3=O)c2)CCO1` (stereo not drawn): -43.9%.
The same measure for `CCc1nc(C)c(C(=O)NCCNc2ncccn2)s1`: 29.1%.
The same measure for `COc1c(CNCCNC(=O)c2ccc(C)cc2)c(C(C)C)nn1C`: -79.3%; for `CNc1cc(C)nc(-c2cc(NCCO)nc3[nH]ccc23)n1`: -28.4%; for `Cc1ccccc1N1CCN(c2ccncn2)C(C)C1` (stereo not drawn): 63.2%.
For `CN(Cc1ccsc1)C(=O)c1ccc(S(=O)(=O)NC(C)(C)C)cc1`, the INHIBITION is listed as -61.4%.
Then `CN1CCN(C(=O)c2cnc3c(cnn3C3CCCC3)c2)CC1`, with 24.8%.
Then `CC(C)NC(=O)[C@@H]1CN(C)C[C@]12COc1ccc(F)cc1C2=O`, with 12.515%.
As to `CCc1ccc(C2CCCN2C(=O)Cc2ccc(NC(C)=O)cc2)o1` (stereo not drawn), the INHIBITION stood at 65.8%.
With `Cc1nc(CN2CCO[C@@H]3CC(COc4ccccn4)C[C@H]32)cs1` (stereo partly drawn), the INHIBITION is 31.5%.
The same measure for `CC(NC(=O)CN1CCN(c2ccncc2Cl)CC1)c1ccco1` (stereo not drawn): 71.3%.
Then `Cc1[nH]ccc1C(=O)N1CCOCC12CCCC2`, with 19.3%; and `C[C@@H]1C(=O)NC[C@H]2CN(Cc3ccc4c(c3)OCO4)C[C@H]21`, with 30.9%; and `Cc1cncc(C(=O)N2C[C@H]3CCC[C@@]3(COc3ccccn3)C2)c1`, with 24.5%.
Then `c1cc(CN2CCC(n3cc(CN4CCCC4)nn3)CC2)cs1`, with 42.1%; and `Cc1cc(C(F)(F)F)c2c(C3CCN(S(=O)(=O)N(C)C)CC3)noc2n1`, with 60.8%; and `O=C1C[C@H]2[C@H](CCN2C(=O)c2ccno2)N1CC1CC1`, with 41.4%.
For `Cc1cccc(N2CCN(CCC(=O)NCc3cccnc3)CC2)c1`, the INHIBITION was determined as 27.6%.
Then `Cn1cc(C(O)CNC(=O)c2ccc(F)cc2Cl)cn1` (stereo not drawn), with 51.6%.
Then `Cc1nccnc1C1CCN(C2CCCC2O)CC1` (stereo not drawn), with -59.6%; and `O=c1[nH]c2cn(-c3ccccc3)c(=O)n2[nH]1`, with 14.2%; and `Cc1cc(CN2CCOC(CNc3cccnn3)C2)on1` (stereo not drawn), with 2.3%.
The same measure for `c1ccc(OCc2noc3c2CN(c2ncccn2)CC3)nc1`: 24.6%.
Turning to `O=C(NC1CCN(c2cc(-n3ccnc3)ncn2)CC1)c1ccncc1`, the INHIBITION stood at 69.1%.
Then `Cc1noc(C)c1CN(Cc1cccs1)C1CCS(=O)(=O)C1` (stereo not drawn), with 36.1%.
With `CN(C)c1ncc(CN2CCCC(Nc3ccc4c(c3)OCCO4)C2)s1` (stereo not drawn), the INHIBITION turned out to be -0.217%.
The same measure for `COc1ccccc1C1(CNCc2ccc(C#N)cc2)CCOCC1`: 29.6%; for `CC(C)COC1CC2(CCN(C(=O)Cc3ccccn3)CC2)C1`: 64.7%.
The same measure for `Cc1ccc(N2CC[C@H]3[C@@H]2CCC(=O)N3CCN2CCOCC2)nn1`: 18.7%; for `CC(C)n1nc2c(cc1=O)CN(c1ncnc3ccccc13)CC2`: 94.5%; for `COC(=O)CC1CCN(C(=O)Nc2ccc(-c3ccn[nH]3)cc2)C1` (stereo not drawn): 37.7%.
